In the library only some 3.4% were active in any assay of this set; here they are far more common.
MITF primary – human MITF inhibition, primary screen | O75030 | AlphaScreen MITF homodimerization, bead proximity signal | inhibition, % at 2.6 µM | 650,000 compounds, 0.91% hits | AID 1259374; in the data active means inhibition above about 50%;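 further: 0% = vehicle wells with protein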
FBW7 activator – activators of human E3 ligase FBW7. AlphaScreen FBW7–phospho-cyclin E peptide binding, activator screen. normalized activity (activation), % at 26.1 µM. 650,000 compounds, 0.13% hits. AID 1259310; in the data active means normalized activity above about 1.9%;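 further: purified mutant Fbw7 with reduced substrate affinity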
TEAD-YAP block – TEAD-YAP interaction inhibition | HEK-TIYL cells, TEAD-Gal4/YAP UAS-luciferase luminescence | inhibition, % at 9.12 µM | 640,000 compounds, 1.4% hits | AID 1259422; in the data active means inhibition above about 32%;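 further: 0% = median of test compound wells and 100% = reference inhibitor wells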
GPR151 ag – human GPR151 activation; activation, % at 11.2 µM; PathHunter beta-arrestin GPR151 cells, luminescence; Q8TDV0; 650,000 compounds, 1% hits; in the data active means activation above about 4.9%;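 further: 0% = median of compound wells and 100% = cells with positive control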
Target sequence (Q8TDV0 whole entry, looked up): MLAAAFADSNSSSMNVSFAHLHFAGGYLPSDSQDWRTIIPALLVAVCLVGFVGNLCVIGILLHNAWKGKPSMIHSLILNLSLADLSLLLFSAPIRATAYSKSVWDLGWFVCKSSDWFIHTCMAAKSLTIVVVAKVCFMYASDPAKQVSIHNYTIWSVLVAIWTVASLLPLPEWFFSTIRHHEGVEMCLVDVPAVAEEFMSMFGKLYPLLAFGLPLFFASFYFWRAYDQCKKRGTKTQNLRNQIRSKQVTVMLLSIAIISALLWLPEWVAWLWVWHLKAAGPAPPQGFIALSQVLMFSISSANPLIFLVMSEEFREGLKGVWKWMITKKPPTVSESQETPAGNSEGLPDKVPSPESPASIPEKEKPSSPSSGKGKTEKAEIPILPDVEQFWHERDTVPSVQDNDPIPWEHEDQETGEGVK
* marks the source's active call; other numbers are inactive results.

SMILES	MITF primary	FBW7 activator	TEAD-YAP block	GPR151 ag
c1cc(-c2cncc(N3CCOCC3)c2)nc(Nc2ccc(-c3cnn(CCN4CCOCC4)c3)cc2)n1	17.1	0.9	96.0*	-1.4
Cc1cccc(C2(c3cccc(C)c3)CC2C(=O)N2CCCCC2)c1 (configuration not stated)	0.8	0.0	-0.2	1.1
CC(OC(=O)c1cc[n+]([O-])cc1)C(=O)Nc1cccc(Cl)c1 (configuration not stated)	-10.7	0.1	7.0	-0.8
CC(C)S(=O)(=O)C1=NSC2=NC(=O)/C(=C\c3ccc(Br)o3)C(=N)N21	84.2*	-1.1	8.3	-0.1
Clc1ccc(CN2CCN(C3CCCC3)CC2)cc1	45.2	-0.1	-6.1	0.7
COc1ccc(/C(N)=N/OC(=O)c2ccc(OC(C)=O)cc2)cc1OC	-16.9	0.0	20.9	-3.6
CCN(CC)C(=O)C1CCCN(c2nc(NCCc3ccc(OC)cc3)c3ncn(-c4ccsc4)c3n2)C1 (configuration not stated)	-4.1	-0.5	33.1*	-0.7
COc1ccc(-c2nc(NCCc3ccc(O)cc3)c3ncn(-c4ccsc4)c3n2)cc1	12.4	0.0	55.5*	2.4
Nc1nc(NCCOc2ccccc2)cc(-c2ccccc2)n1	19.3	0.3	40.9*	0.8
O=C(Nc1nc2ccccc2s1)c1ccccc1F	2.1	0.6	87.0*	-11.3
Oc1ccc(CCNc2nc(Nc3cnccn3)nc3nc[nH]c23)cc1	-4.5	0.0	39.0*	0.2
CC1C(c2ccc3ccccc3n2)=CNc2ccccc21 (configuration not stated)	4.3	-0.1	41.1*	-0.8
COc1cccc(NC(=O)CSc2nnc(-c3ccncc3)n2-c2ccccc2C)c1	-22.5	0.0	14.4	-0.3
COc1cc(-c2nc3cnccn3c2NC2CCCC2)cc(OC)c1OC	-1.3	0.0	32.0*	0.7
CN1CCN(c2ccc([N+](=O)[O-])cc2C(=O)c2ccc(Br)cc2)CC1	8.6	0.0	52.2*	-0.2
Nc1c2c3c(c(O)ccc3[nH]c1=O)C(=O)c1ccccc1-2	-3.6	-0.2	36.7*	-1.2
CCC(Br)C(=O)c1ccc(OC)cc1 (configuration not stated)	19.4	0.5	9.7	-0.6
CN1CCN(CCOCCOc2ccc(Cl)cc2)CC1	36.1	0.2	-1.0	-0.3
CN(C)c1ccc(/C=C/c2cc[n+](C)cc2)cc1	-6.9	-0.2	43.8*	1.6
COc1ccc(C=O)cc1OC(=O)c1ccccc1	-4.3	0.2	5.2	0.9
O=C(c1ccc(-c2nnc(-c3ccccc3)o2)cc1)N1CCOCC1	-13.7	0.2	42.9*	-9.8
Cc1ccc(N/C(N)=N/c2nc(C)cc(N3CCCC3)n2)c(C)c1	4.4	-0.1	34.0*	1.3
Cc1cc(NCCc2ccc(O)cc2)nc(Nc2ccnn2C)n1	-22.1	-0.1	-6.2	0.2
COc1ccc(C(=O)On2c(-c3cccc(Cl)c3)nc3ccccc3c2=O)cc1Br	-7.1	0.0	-3.1	-0.5
Cc1ccc(N2C(=O)c3cccc4cccc2c34)cc1	-11.3	1.2	-42.8	-0.2
SMILES	MITF primary	FBW7 activator	TEAD-YAP block	GPR151 ag
c1ccc(-n2ncc3c(N4CCOCC4)ncnc32)cc1	1.3	0.2	70.4*	-1.4
COc1ccc2c(c1)-c1c(ssc1=Nc1ccc(S(=O)(=O)NC(C)=O)cc1)C(C)(C)N2	4.8	-0.1	-4.0	-1.5
COc1ccc(-c2nc(NCCc3ccc(O)cc3)c3ncn(-c4ccccc4)c3n2)cc1	17.4	0.1	23.9	2.3
CC(C)N(CCNC(=O)c1cnc(NC2CCN(Cc3ccccc3)CC2)s1)C(C)C	-14.3	0.0	6.1	-0.8
C/C=C/c1ccc(OCCCN2CC(C)OC(C)C2)c(OC)c1 (configuration not stated)	49.8	-0.1	-4.1	-1.2
Cc1cccc(-n2cc(-c3ccccc3)c3c(NCCc4ccc(Cl)cc4)ncnc32)c1	-2.5	-0.2	0.1	-0.3
Cc1ccc2nc(/C(C#N)=C\c3cccc([N+](=O)[O-])c3)[nH]c2c1	-3.3	0.0	-27.5	0.9
COc1cc(NC(=O)Cc2ccc(Cl)cc2)c(OC)cc1Cl	49.8	0.2	2.8	-0.4
Cc1cc(NC(=O)/C=C/c2ccccc2)ccc1O	-11.9	-0.2	73.0*	-1.5
CCC(C)(C)NC(=O)C1CCN(S(=O)(=O)c2ccc(C)cc2)CC1	-2.2	-0.1	73.5*	0.9
O=c1cc(CN2CCN(c3ccccc3O)CC2)c2cc(O)c(O)cc2o1	89.7*	0.2	-4.5	-0.4
O=C(NCc1nnc(SCc2ccccc2F)o1)c1ccc(F)cc1	3.0	0.1	60.5*	0.8
O=C(NCc1nc(-c2ccccc2)no1)c1ccccc1Cl	1.1	-0.1	-9.2	-0.3
